Assay outcomes: PubChem BioAssay, The Scripps Research Institute Molecular Screening Center
A selection: hits, their analogues and other compounds. The true share with any hit is near 1.6%.
HTR5A inv ctr = inverse agonist of human HTR5A in OPRM1-OPRD1 counter-screen; inhibition, % at 9.3 µM; AID 504634; 340,000 compounds, 0.083% hits; P47898; HTR5A cell line, luminescence, inverse agonism; in the data active = inhibition mostly above about 23%, no sharp cut-off; inactive = mostly below about 18%
OPRM1-OPRD1 inv = inverse agonist of human OPRM1-OPRD1 heterodimerization. P35372+P41143. cell-based MOR-DOR heterodimer luminescence, inverse agonism. inhibition, % at 9.3 µM. 340,000 compounds, 0.21% hits; in the data active = inhibition above about 22%, passing the limit was not always enough
HTR2A ag = agonists of mouse serotonin 5-HT2A receptor (HTR2A). P35363. 360,000 compounds, 0.66% hits. activation, % at 7.6 µM. CHO-K1 mHTR2A beta-arrestin complementation, luminescence; percent of 30 µM serotonin response. AID 624169;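 active = activation above a run cutoff, the mean activation of all tested compounds plus 3 SD, cut at about 14% in these data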
MOR-DOR ag = agonists of human mu-delta opioid receptor heterodimerization; P35372+P41143; cells, OPRM1-OPRD1 heterodimerization, luminescence; activation, % at 9.3 µM; 340,000 compounds, 0.3% hits; AID 504326; in the data active = activation above about 18%
HTR5A ag = HTR5A agonism, opioid heterodimer counter-screen; P47898; HTR5A agonist assay, luminescence, cell-based; activation, % at 9.3 µM; 340,000 compounds, 0.61% hits; in the data active = activation mostly above about 9.5%, no sharp cut-off; inactive = mostly below about 7.6%
MOR ag counter = counter-screen for mouse HTR2A agonists: human mu opioid receptor agonists. shares compounds with HTR2A ag. U2OS OPRM1 beta-arrestin PathHunter, luminescence; DMSO 0%, DAMGO 9.3 µM 100%. activation, % at 9.3 µM. 2,300 compounds, 5.3% hits;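 active = mean activation above the mean of DMSO-only wells plus 3 SD, cut at about 0.5% in these data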
HTR2A ag conf = mouse HTR2A agonism confirmed; shares compounds with HTR2A ag; activation, % at 7.6 µM; AID 624381; 2,300 compounds, 19% hits; CHO-K1 PathHunter beta-arrestin recruitment, luminescence; DMSO 0%, 30 µM serotonin 100%;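 active = mean activation across triplicates above the hit threshold derived in the original primary screen, cut at about 15% in these data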
A number is an active result; . = inactive; / = no result given.

SMILES	HTR5A inv ctr	OPRM1-OPRD1 inv	HTR2A ag	MOR-DOR ag	HTR5A ag	MOR ag counter	HTR2A ag conf
COc1ccc2c(c1)OC(=O)CC2c1ccccc1OC (stereo not drawn)	.	.	16	.	.	.	.
COc1ccc(-c2c(C#Cc3ccsc3)c3cc(-c4cccc5[nH]ccc45)ccc3n2C)cc1	.	.	.	.	.	/	/
CN1C(=O)C(CC(=O)NC2CCCCC2)SC1=Nc1ccccc1 (stereo not drawn)	.	.	23	.	.	.	.
CCC(=O)N1CCCC(C)(C(=O)Nc2ccc(C)c(C)c2)C1 (stereo not drawn)	/	/	17	/	/	.	.
CCCC(=O)Nc1c(C(=O)OCC)[nH]c2ccccc12	.	.	.	.	.	/	/
Oc1ccc(Nc2nc3ccccc3nc2Nc2ccc(O)cc2)cc1	.	.	.	.	.	/	/
CCCc1ccc(C(=O)NNC(=O)c2ccc(Br)cc2)cc1	.	.	.	.	.	/	/
Cc1cc(NC(=O)COc2ccccc2)n(-c2ccccc2)n1	.	.	.	.	.	/	/
CCCCOc1ccc(S(=O)(=O)NC(=O)C2(C)CCN2C(=O)CCc2ccccc2)cc1 (stereo not drawn)	/	/	17	/	/	.	.
OCCC1CN(Cc2ccncc2)CCN1C1CCCC1 (stereo not drawn)	.	.	.	.	.	/	/
CCCCCC1C(=O)C[C@@H]2CCN3C(=O)CCC[C@H]1[C@H]23 (stereo partly drawn)	.	.	17	.	.	.	.
Cc1ncccc1C(=O)N1CCCC(C(=O)c2ccc3c4c(cccc24)CC3)C1 (stereo not drawn)	.	.	.	.	.	/	/
CCOC(=O)c1ccccc1NC(=O)c1ccc2c(SCC(=O)O)c3c(nc2c1)CCCC3	.	.	15	.	.	.	.
O=C1NC(c2ccc(Br)cc2)Nc2ccccc21 (stereo not drawn)	.	.	.	.	.	/	/
OC(c1ccc(F)c(F)c1)c1nc(-c2cccc3cccnc23)cs1 (stereo not drawn)	/	/	.	/	/	/	/
COc1ccc(C2/C(=C(\O)c3ccc4c(c3)OCCO4)C(=O)C(=O)N2Cc2cccnc2)cc1OC (stereo not drawn)	.	.	19.9	.	.	.	.
COCC(=O)NNC(=O)c1ccc(OC)cc1	.	.	.	.	.	/	/
COc1ccc(S(=O)(=O)N2CCC(C(=O)NCCc3c[nH]c4ccccc34)CC2)cc1	.	.	.	.	.	/	/
COC(=O)c1cccc(NS(=O)(=O)c2ccc(OC)c(C(=O)N3CCOCC3)c2)c1C	.	.	.	.	.	/	/
CC(CCc1ccccc1)NC(=O)CN1CCc2ccccc2C1 (stereo not drawn)	.	.	25	.	.	.	60
Cc1ccc(C)c(N2CCN(C(=O)CCCOc3cc(=O)n(C)c4ccccc34)CC2)c1	.	.	.	.	.	/	/
CS(=O)(=O)CCC(C(=O)OCC(=O)c1ccc(Cl)cc1)N1C(=O)c2ccccc2C1=O (stereo not drawn)	.	.	.	.	.	/	/
COC(=O)[C@H]1C[C@@]2(O)CN(S(=O)(=O)c3ccc(C)cc3)C[C@@]2(OC(=O)NCc2ccccc2F)C[C@H]1C(=O)OC	/	/	19.4	/	/	.	.
CCC(C)NC(=O)CN(c1cc(C)cc(C)c1)S(=O)(=O)c1c(C)[nH]c(=O)[nH]c1=O (stereo not drawn)	.	.	.	.	.	/	/
CC(C)(C)OC(=O)NN=C(c1ccc(O)cc1)c1ccc(O)cc1	.	.	.	.	.	/	/
SMILES	HTR5A inv ctr	OPRM1-OPRD1 inv	HTR2A ag	MOR-DOR ag	HTR5A ag	MOR ag counter	HTR2A ag conf
COc1ccc(S(=O)(=O)N(C)CC(=O)N2CCCCC2)cc1Cl	.	.	15	.	.	.	.
CCc1c(C2(O)CCCCC2)[nH]c2cc(C(F)(F)F)ccc12	.	.	.	.	.	/	/
CCn1nc(NC(=O)CC(C)C)c2cc3ccc(C)cc3nc21	.	.	14	.	.	.	.
C(=N\n1c2ccccc2c2ccccc21)/c1ccccc1	.	.	.	.	.	/	/
O=C(C[n+]1cc(-c2ccccc2)n2c1CCC2)Nc1nc(-c2ccc(F)cc2)cs1	.	.	21	.	.	.	51
COc1ccc(-c2cnc3c(NC=O)cc(-c4ccc(C(=O)N5CCOCC5)cc4)cn23)cc1OC	/	/	17	/	/	.	.
N#Cc1cc(Sc2ccccn2)c([N+](=O)[O-])cc1C#N	.	.	17	.	.	.	.
Cc1ccc(NC(=O)Cn2ccc([N+](=O)[O-])n2)cc1C	.	.	.	.	.	/	/
O=C(Nc1ccccc1C(F)(F)F)c1cnccn1	.	.	19	.	.	.	.
Cc1ccc(OCCNC(=O)[C@H]2O[C@@H](n3ccc(=O)[nH]c3=O)[C@H](O)[C@@H]2O)cc1C	/	/	43	/	/	.	.
C[C@H]1CN([C@@H](C)CO)C(=O)c2cc(-c3ccccc3F)cnc2O[C@@H]1CN(C)C(=O)NC1CCCCC1	/	/	.	/	/	/	/
O=c1[nH]c2ccccc2cc1-c1nnn(-c2ccc(F)cc2)n1	.	.	.	.	.	/	/
O=C1CC(c2ccccc2)=NN1c1ccccc1	.	.	15	.	.	.	.
Cn1c(Cn2c(=O)sc3ccccc32)nnc1SCC(=O)Nc1ccccc1	.	.	20	.	.	.	.
CCC1(c2ccccc2)NC(=O)N(Cc2cccc([N+](=O)[O-])c2)C1=O (stereo not drawn)	.	.	.	.	.	/	/
CC(C)C(=O)Nc1ccc(C(=O)NNC(=S)NC(=O)c2ccco2)cc1	.	.	15.2	.	.	.	.
NC(N)=N/N=C/c1cc([N+](=O)[O-])ccc1O	.	.	.	.	.	/	/
Oc1cc2c(cc1O)[C@@H](c1ccccc1)CNCC2	.	.	19	.	.	.	48
O=C(Cn1cnc2scc(-c3ccc(Br)cc3)c2c1=O)N1CCOCC1	.	.	.	.	.	/	/
COc1ccc(Cl)cc1N1C(=O)/C(=C/c2sccc2C)N=C1SCC(=O)NC1CC1	/	/	.	/	/	/	/
COc1ccc(C(=O)NCC(=O)OCC(=O)N2CCCc3ccccc32)cc1	.	.	.	.	.	/	/
CCN(CC)S(=O)(=O)c1cc(NC(=O)C2CCN(c3ncnc4sc(C)c(C)c34)CC2)ccc1Cl	.	.	.	.	.	/	/
Cc1occc1C(=O)NNC(=O)Cc1ccccc1	.	.	.	.	.	/	/
O=C(O)C1CCCCC1C(=O)NCCc1ccccc1 (stereo not drawn)	.	.	15	.	.	.	.
Clc1ncc(CN2CCN(c3ccccc3)CC2)s1	.	.	31.4	.	.	.	84.4
O=c1c2c(n3nnnc3n1-c1ccccc1)-c1ccccc1CC21CCCC1	.	.	.	.	.	/	/
COC(=O)C1=C(C)N(c2ccc(C(=O)OC)cc2)C(=O)C1	.	.	.	.	.	/	/
